Screening data (PubChem BioAssay)
An excerpt weighted towards active compounds, which were near 6.5% of everything screened.
Marburg entry inh: blocks Marburg virus binding to or entry into cells | AID 540276 | Potency, µM (top dose mostly 37.8 µM), inactives show at the highest dose activity change, negative = inhibition, usual class: inhibitors | Marburg virus pseudotyped entry inhibition, cell reporter | 300,000 tested, 1.8% active; calls by dose curve; tested in HEK293 cells; further: potency means the concentration at half of the fitted maximal effect
VACV mCherry inh: inhibitors of vaccinia virus infection (mCherry reporter signal); AID 720579; 310,000 tested, 0.63% active; Potency, µM (titrated, usually from 36.5 µM), without a hit: top-dose activity change, negative = inhibition, actives largely listed as inhibitors; Vaccinia virus mCherry reporter infection, fluorescence; calls by dose curve; tested in A549 cells; further: potency means the concentration at half of the fitted maximal effect; nearly all actives have a fitted effect of over 35% in size
Lassa entry inh: blocks Lassa virus binding to or entry into cells; AID 540256; Lassa virus pseudotype entry inhibition, cell reporter; 300,000 tested, 1.2% active; Potency, µM (titrated, usually from 37.9 µM), for the others: at the top dose activity change, negative = inhibition, most hits filed as inhibitors; calls by dose curve; tested in HEK293 cells; further: potency means the concentration at half of the fitted maximal effect; nearly all actives have a fitted effect of over 50% in size
HCMV antiviral: inhibitors of human cytomegalovirus; HFF cells, HCMV-luciferase reporter, 72 h; hits give low values; activity change, negative = inhibition, % at 57.5 µM; 410,000 tested, 4.5% active; AID 1259415; in the data active means activity change below about -60%; inconclusive means no clear call, values can overlap the other calls; inactive means above about -39%
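Two-dose cell screen: HFF monolayers treated with compounds and infected with luciferase-expressing HCMV at 1 PFU/cell, 72 h at 37C, then lysed for luciferase measurement.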
VACV Venus inh: inhibitors of vaccinia virus (Venus reporter). Vaccinia virus Venus reporter expression, fluorescence. Potency, µM (doses to about 36.5 µM), without a hit: at the highest dose activity change, negative = inhibition, hits mostly inhibitors. 330,000 tested, 0.46% active; calls by dose curve; tested in A549 cells; further: potency means the concentration at half of the fitted maximal effect; nearly all actives have a fitted effect of over 30% in size
FMDV antiviral: antivirals against foot and mouth disease virus | FMDV antiviral cell-based qHTS | Potency, µM (titrated, usually from 57.9 µM), for the others: top-dose activity change, negative = inhibition, hits mostly inhibitors | 410,000 tested, 1.2% active; calls by dose curve; tested in HEK293T cells; further: read-out not given here; potency means the concentration at half of the fitted maximal effect; nearly all actives have a fitted effect of over 45% in size
* hit, by the source's call; [ ] = dose if it differs, or a comment. On the % scale 0 is the no-effect control and ±100 the full control effect.

For O=[N+]([O-])c1ccc(NN=Cc2ccc(O)cc2O)nc1 the results were Marburg entry inh inconclusive, VACV mCherry inh 1.4µM*, Lassa entry inh inconclusive, HCMV antiviral -98*, VACV Venus inh inconclusive and FMDV antiviral 13%.
`O=C(c1cccs1)N(Cc1nc2sc3c(c2c(=O)[nH]1)CCCC3)C1CCCC1` gave Marburg entry inh inconclusive, VACV mCherry inh 13µM*, Lassa entry inh 3.5µM*, HCMV antiviral -71*, VACV Venus inh -17% and FMDV antiviral 5%.
For c1ccc(CCNc2nc(-c3ccccc3)cs2)cc1 the results were HCMV antiviral 48.
For O=[N+]([O-])c1cccnc1S(=O)(=O)c1ccccc1 the results were Marburg entry inh inconclusive, VACV mCherry inh -20%, Lassa entry inh inconclusive, HCMV antiviral -99*, VACV Venus inh -6% and FMDV antiviral 22µM*.
`COc1cc(/C=N/NC(=O)c2nnn(-c3nonc3N)c2C(C)C)ccc1OCc1ccccc1` gave HCMV antiviral -29 and FMDV antiviral inconclusive.
For CNC(=O)[C@@H]1C[C@H](Sc2nc3ccccc3[nH]2)CN1Cc1ccccc1C(F)(F)F the results were VACV mCherry inh -25%, VACV Venus inh -22% and FMDV antiviral -9%.
For CCC(C)Cn1cnc2c(Sc3c([N+](=O)[O-])ncn3C)nc(N)nc21 (centres undefined) the results were Marburg entry inh inconclusive, VACV mCherry inh 16µM*, Lassa entry inh 5%[46.1 µM], HCMV antiviral -34, VACV Venus inh inconclusive and FMDV antiviral inconclusive.
`Cc1ccc(NC(=O)CSc2nc3ccccc3c3nc4ccccc4n23)cc1` gave Marburg entry inh 6.5µM*, Lassa entry inh inconclusive, HCMV antiviral -87* and FMDV antiviral -7%.
For COC(=O)C1CN(C#N)N(c2ccc(Cl)cc2)C12c1ccccc1-c1ccccc12 (centres undefined) the results were Marburg entry inh inconclusive, VACV mCherry inh inconclusive, Lassa entry inh 11µM*, VACV Venus inh inconclusive and FMDV antiviral 3.5µM*.
`COc1cc(/C=C(/C(=O)O)c2ccc(-c3ccccc3)cc2)cc(OC)c1OC` gave Marburg entry inh inconclusive, VACV mCherry inh -24%, Lassa entry inh -10%[46.1 µM], HCMV antiviral -26, VACV Venus inh -27% and FMDV antiviral 26%.
`O=C(Nc1ccc(Oc2ccccc2)cc1)c1csc([C@@H]2O[C@H](CO)[C@@H](O)[C@H]2O)n1` gave VACV mCherry inh inactive, HCMV antiviral -93*, VACV Venus inh -18% and FMDV antiviral 16µM*.
For O=C(OCCN1C(=O)c2cccc3c(N4CCOCC4)ccc(c23)C1=O)c1cccc(Cl)c1 the results were Marburg entry inh inconclusive, VACV mCherry inh -12%, Lassa entry inh inconclusive, VACV Venus inh -19% and FMDV antiviral inconclusive.
CCOC(=O)N1CCC(NC(=O)c2cc3c(-c4ccc(OC)c(OC)c4)nn(C)c3s2)CC1 was read as Marburg entry inh -22%, VACV mCherry inh -11%, Lassa entry inh inconclusive, HCMV antiviral 8, VACV Venus inh -1% and FMDV antiviral inconclusive.
COc1ccc2cc3c(N)nn(C(=O)c4ccc(F)cc4Cl)c3nc2c1 was read as Marburg entry inh -7%[46.1 µM], VACV mCherry inh -28%, Lassa entry inh -3%[46.1 µM], HCMV antiviral -70*, VACV Venus inh -20% and FMDV antiviral -14%.
`CC(C)(C)NC(=O)C(c1ccc(O)cc1)N(C(=O)CCC(=O)Nc1nccs1)c1ccc(F)cc1` (centres undefined) gave Marburg entry inh 2.2µM*, VACV mCherry inh -1%, Lassa entry inh inconclusive, HCMV antiviral -13, VACV Venus inh -9% and FMDV antiviral -7%.
For COC[C@@H](OC(C)=O)[C@H]1OCc2ccccc2[C@@H]1C=Cc1ccccc1 the results were Marburg entry inh 14%[14.2 µM].
`O=Cc1ccc(I)cc1` gave VACV mCherry inh -3% and VACV Venus inh -15%.
COC(=O)Oc1ccc(/C=N/NC(=O)CSCc2ccc(Cl)cc2)cc1OC was read as Marburg entry inh -39%, VACV mCherry inh -22%, Lassa entry inh inconclusive, HCMV antiviral -60*, VACV Venus inh -23% and FMDV antiviral inconclusive.
Screening S=C(N/N=C/c1ccc2ncccc2c1)Nc1cccnc1 returned HCMV antiviral -71* and FMDV antiviral 14µM*.
O=C(Nc1ccc(Cl)cc1C(F)(F)F)c1cc(S(=O)(=O)NCc2ccccc2)ccc1F was read as VACV mCherry inh -19%, Lassa entry inh -3%[46.1 µM], HCMV antiviral inconclusive, VACV Venus inh -13% and FMDV antiviral 17%.
Screening Cc1oc(-c2ccccc2NC(=O)C2CCC2)nc1CNC(=O)c1ccc(C#CC(C)(C)O)cc1 returned VACV mCherry inh -12%, VACV Venus inh -9% and FMDV antiviral 2%.
For O=C(CSc1nc(-c2ccccc2)c(-c2ccccc2)[nH]1)N1CCN(S(=O)(=O)c2ccccc2)CC1 the results were Marburg entry inh inconclusive, Lassa entry inh -25%, HCMV antiviral -88* and FMDV antiviral inconclusive.
`COc1ccc(C2=Nn3c(nnc3-c3ccccc3F)SC2)cc1OCC1CC1` gave HCMV antiviral -98* and FMDV antiviral inconclusive.
`C/C(=N\OCc1ccc(C#N)cc1)c1ccccc1` gave HCMV antiviral -13 and FMDV antiviral 87%.
`COc1ccccc1NC(=O)c1cnc(SCC(=O)NCC2CCCO2)n(C)c1=O` (centres undefined) gave Marburg entry inh inconclusive, VACV mCherry inh -11%, Lassa entry inh inconclusive, HCMV antiviral 36, VACV Venus inh -10% and FMDV antiviral 25µM*.
Screening Cc1cc(C)c(NC(=O)Cn2c(=O)n(CCc3ccccc3)c(=O)c3ccccc32)c(C)c1 returned Marburg entry inh -10%[46.1 µM], VACV mCherry inh -5%, Lassa entry inh inconclusive, HCMV antiviral 16, VACV Venus inh -11% and FMDV antiviral -4%.
For CN1/C(=C\C(=O)c2cncc(Br)c2)C(C)(C)c2ccccc21 the results were Marburg entry inh inconclusive, VACV mCherry inh -14%, Lassa entry inh inconclusive, HCMV antiviral -73*, VACV Venus inh 28% and FMDV antiviral inconclusive.
For O=C(c1ccco1)N1CCN(C(=O)c2cccn3c(=O)c4c5c(sc4nc23)CCCC5)CC1 the results were HCMV antiviral -35 and FMDV antiviral -1%.
For C=CCn1c(SCC(=O)/C(C#N)=C(\C)N)nc2sc(CC)cc2c1=O the results were Marburg entry inh inconclusive, VACV mCherry inh -15%, Lassa entry inh inconclusive, HCMV antiviral -4, VACV Venus inh -7% and FMDV antiviral 22µM*.
